From PubChem BioAssay (EPA / NIEHS)
The source made the active and inactive calls. How the source made its calls: active means hit-call score of the fitted dose curve at least 0.9, where 1 is the maximum; inactive means score below 0.9.

Tests used:
[1] = ATG_CRE_CIS: Attagene CIS-FACTORIAL HepG2 Assay for human cAMP Responsive Element (CRE) binding protein 3 (AID 2282926); settings: HepG2 CRE cis-reporter, Attagene multiplexed mRNA; actives raise or lower the signal
In short: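 We dosed HepG2 cells bearing multiple cis-promoter reporter units for 24 h and measured reporter mRNA by RT-PCR with capillary electrophoresis detection. Bidirectional concentration-response fitting used DMSO as negative control.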

[2] = molecular target: CCAAT/enhancer-binding protein beta (Homo sapiens) (UniProt P17676); experiment: ATG_C_EBP_CIS: Attagene CIS-FACTORIAL HepG2 Assay for human CCAAT/Enhancer Binding Protein (C/EBP) beta (AID 2282927); settings: HepG2 Attagene cis-factorial transcription factor reporter; actives raise or lower the signal
Sequence of CCAAT/enhancer-binding protein beta (Homo sapiens) (P17676 whole entry, looked up): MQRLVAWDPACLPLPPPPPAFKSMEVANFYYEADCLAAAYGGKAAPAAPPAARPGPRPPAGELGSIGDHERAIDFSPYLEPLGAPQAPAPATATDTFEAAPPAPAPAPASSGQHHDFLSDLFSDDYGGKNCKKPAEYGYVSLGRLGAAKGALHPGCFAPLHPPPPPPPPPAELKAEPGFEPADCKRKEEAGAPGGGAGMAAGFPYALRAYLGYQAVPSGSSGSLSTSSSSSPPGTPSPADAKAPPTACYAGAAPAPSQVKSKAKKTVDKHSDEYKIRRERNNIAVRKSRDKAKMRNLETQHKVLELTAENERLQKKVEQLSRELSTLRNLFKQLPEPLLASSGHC
In short: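 RT-PCR/capillary electrophoresis fluorescence of reporter mRNA, 24 h post-dose, in HepG2 cells carrying transfected cis-promoter reporter units. Bidirectional curve fitting against DMSO baseline captures gain or loss of signal.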

[3] = ATG_CMV_CIS: Attagene CIS-FACTORIAL HepG2 Assay for human CMV (Internal Marker) (AID 2282928); settings: HepG2 CMV promoter reporter, transcription factor profiling; actives raise or lower the signal;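 further: endpoint acts as a background internal control marker rather than a target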
In short: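 Endogenous transcription factor activity read in HepG2 via transfected cis-promoter reporter units. After 24 h dosing, reporter mRNA measured by RT-PCR/capillary electrophoresis; gain or loss of signal fit relative to DMSO.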

[4] = ATG_DR4_LXR_CIS: Attagene CIS-FACTORIAL HepG2 Assay for human Liver X Receptor (LXR), DR4 submotif (AID 2282929); settings: HepG2 Attagene DR4 cis-reporter, mRNA transcription; actives raise or lower the signal
In short: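 Endogenous factor activity at a DR4 cis-element is read as reporter mRNA in transiently transfected HepG2 cells. Exposure lasts 24 h; transcripts are amplified, fluorescently labelled and sized by capillary electrophoresis, with DMSO as baseline.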

[5] = molecular target: Aryl hydrocarbon receptor (Homo sapiens) (UniProt P35869); experiment: ATG_Ahr_CIS: Attagene CIS-FACTORIAL HepG2 Assay for human Aryl Hydrocarbon Receptor (Ahr) (AID 2282930); settings: HepG2 AhR cis-factorial reporter transcription; actives raise or lower the signal
Sequence of Aryl hydrocarbon receptor (Homo sapiens) (P35869 whole entry, looked up): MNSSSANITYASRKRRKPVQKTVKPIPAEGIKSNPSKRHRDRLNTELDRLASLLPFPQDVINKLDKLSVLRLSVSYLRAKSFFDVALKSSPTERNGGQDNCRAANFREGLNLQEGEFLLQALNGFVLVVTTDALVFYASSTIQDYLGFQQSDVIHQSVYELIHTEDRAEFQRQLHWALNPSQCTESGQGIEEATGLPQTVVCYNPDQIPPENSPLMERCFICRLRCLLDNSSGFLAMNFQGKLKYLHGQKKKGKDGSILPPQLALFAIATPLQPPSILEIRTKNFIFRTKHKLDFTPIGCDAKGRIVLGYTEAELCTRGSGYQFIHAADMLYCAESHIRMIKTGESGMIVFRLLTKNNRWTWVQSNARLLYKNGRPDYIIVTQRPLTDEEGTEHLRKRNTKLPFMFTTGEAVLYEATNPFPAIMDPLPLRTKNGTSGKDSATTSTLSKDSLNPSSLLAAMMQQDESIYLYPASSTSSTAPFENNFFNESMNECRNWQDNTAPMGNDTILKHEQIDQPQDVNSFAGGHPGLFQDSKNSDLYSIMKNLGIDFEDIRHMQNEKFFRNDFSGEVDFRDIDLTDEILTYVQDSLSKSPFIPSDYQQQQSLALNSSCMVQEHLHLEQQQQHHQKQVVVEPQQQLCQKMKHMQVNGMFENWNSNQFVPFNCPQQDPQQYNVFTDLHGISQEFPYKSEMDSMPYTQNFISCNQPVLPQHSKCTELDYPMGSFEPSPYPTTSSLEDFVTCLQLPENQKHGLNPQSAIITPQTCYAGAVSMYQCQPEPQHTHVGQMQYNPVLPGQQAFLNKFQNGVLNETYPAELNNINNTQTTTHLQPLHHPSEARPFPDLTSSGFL
In short: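 HepG2 cells transiently transfected with cis-element-driven multiplexed reporter transcription units; endogenous transcription factor activity measured as reporter mRNA 24 h after dosing. RT-PCR, 6-FAM labelling, HpaI digestion, capillary electrophoresis; bidirectional fitting versus DMSO baseline.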

[6] = ATG_AP_1_CIS: Attagene CIS-FACTORIAL HepG2 Assay for human Activator Protein 1 (AP-1) (AID 2282931); settings: HepG2 Attagene cis-factorial AP-1 reporter mRNA; actives raise or lower the signal
In short: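 Fluorescence of labelled PCR fragments separated by capillary electrophoresis gives reporter mRNA levels. HepG2 with transfected cis-regulated reporter units, 24 h exposure; DMSO serves as baseline for bidirectional curve fits.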

[7] = ATG_AP_2_CIS: Attagene CIS-FACTORIAL HepG2 Assay for human Activator Protein 2 (AP-2) (AID 2282932); settings: HepG2 AP-2 cis-reporter, Attagene transcription factor profiling; actives raise or lower the signal
In short: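 Bidirectional curve fitting against DMSO was applied to reporter mRNA signals from HepG2 cells 24 h after dosing. Cis-promoter reporter units, transiently transfected, were read by RT-PCR plus capillary electrophoresis.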

[8] = ATG_BRE_CIS: Attagene CIS-FACTORIAL HepG2 Assay for human Bone Morphogenetic Protein (BMP) Response Element (BRE) (AID 2282933); settings: HepG2 BMP response element reporter, Attagene transcription factor profiling; actives raise or lower the signal
In short: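 HepG2 cells transiently transfected with CIS reporter units (endogenous TF activity, BMP response element), dosed 24 h. Reporter mRNA quantified by RT-PCR, fluorescent labelling and capillary electrophoresis; bidirectional fit vs DMSO baseline.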

[9] = molecular target: Retinoic acid receptor alpha (Homo sapiens) (UniProt P10276); experiment: ATG_DR5_RAR_CIS: Attagene CIS-FACTORIAL HepG2 Assay for human Retinoic Acid Receptor Alpha (RARE), DR5 submotif (AID 2282934); settings: HepG2 Attagene cis-factorial RARE DR5 reporter, mRNA; actives raise or lower the signal;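 on AC50: reporter responds to endogenous RAR alpha beta and gamma in HepG2 not RARA alone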
Sequence of Retinoic acid receptor alpha (Homo sapiens) (P10276 whole entry, looked up): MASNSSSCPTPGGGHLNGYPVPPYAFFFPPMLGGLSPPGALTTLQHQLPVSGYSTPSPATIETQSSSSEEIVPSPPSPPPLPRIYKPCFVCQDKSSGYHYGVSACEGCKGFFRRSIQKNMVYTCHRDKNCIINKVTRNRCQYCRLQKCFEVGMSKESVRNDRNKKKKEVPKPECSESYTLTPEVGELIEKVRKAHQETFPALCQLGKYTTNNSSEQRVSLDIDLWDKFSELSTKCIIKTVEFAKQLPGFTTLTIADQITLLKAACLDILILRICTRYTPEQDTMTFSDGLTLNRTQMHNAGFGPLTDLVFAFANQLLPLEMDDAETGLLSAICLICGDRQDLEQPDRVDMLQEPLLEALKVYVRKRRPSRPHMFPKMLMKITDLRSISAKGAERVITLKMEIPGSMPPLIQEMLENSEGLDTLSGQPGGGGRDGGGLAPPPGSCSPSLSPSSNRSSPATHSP
In short: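 HepG2 cells transiently transfected with multiplexed reporter units under cis (DR5 RARE) promoters, so endogenous transcription factor activity is measured. After 24 h compound exposure, reporter mRNA is quantified by RT-PCR with fluorescent labelling and capillary electrophoresis; bidirectional fitting versus DMSO.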

[10] = molecular target: Transcription factor E2F1 (Homo sapiens) (UniProt Q01094); experiment: ATG_E2F_CIS: Attagene CIS-FACTORIAL HepG2 Assay for human E2F Transcription Factor 1 (AID 2282935); settings: HepG2 Attagene cis-reporter, E2F reporter RNA transcripts; actives raise or lower the signal
Sequence of Transcription factor E2F1 (Homo sapiens) (Q01094 whole entry, looked up): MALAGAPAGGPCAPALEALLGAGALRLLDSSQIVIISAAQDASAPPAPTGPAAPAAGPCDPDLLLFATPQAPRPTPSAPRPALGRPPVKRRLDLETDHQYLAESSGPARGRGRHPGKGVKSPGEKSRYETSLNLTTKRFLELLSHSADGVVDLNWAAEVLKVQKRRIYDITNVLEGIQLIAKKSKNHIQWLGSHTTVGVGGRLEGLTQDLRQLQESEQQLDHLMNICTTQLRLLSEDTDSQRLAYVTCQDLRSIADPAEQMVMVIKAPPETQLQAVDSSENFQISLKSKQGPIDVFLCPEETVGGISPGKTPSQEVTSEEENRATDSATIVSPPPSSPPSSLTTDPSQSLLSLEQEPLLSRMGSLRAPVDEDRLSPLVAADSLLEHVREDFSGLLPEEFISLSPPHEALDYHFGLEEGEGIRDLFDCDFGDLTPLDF
In short: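 Multiplexed cis-reporter assay: HepG2, transient transfection, 24 h dosing, mRNA quantitation by labeled RT-PCR and CE.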

Measured: AC50

O=c1ssc(Cl)c1Cl
active: [1] 50.9 µM | [2] 53.4 µM | [4] 52.7 µM
inactive: all other assays above

CCOP(=S)(OCC)SCSc1ccc(Cl)cc1
inactive: all assays above

Cc1c([N+](=O)[O-])cc2c(c1[N+](=O)[O-])C(C)(C)CC2(C)C
active: [3] 100 µM | [8] 100 µM | [9] 2.78 µM
inactive: all other assays above

O=[N+]([O-])c1ccccc1
inactive: all assays above

CCCCC(CC)COP(=O)(Oc1ccccc1)Oc1ccccc1 (stereo not given)
active: [3] 35.4 µM | [4] 26.1 µM | [5] 17.8 µM | [6] 29.5 µM | [8] 21.4 µM
inactive: [1] | [2] | [7] | [9] | [10]

CC(O)C#N (stereo not given)
inactive: all assays above

COP(N)(=S)OC
inactive: all assays above

NC(=O)C(F)(F)C(F)(F)F
inactive: all assays above

CCOC(=O)c1ccccc1N
inactive: all assays above

c1cc2c3c(cccc3c1)CC2
inactive: all assays above

CCN(CC)C1CCCCC1
inactive: all assays above

O=C(O)C(F)(F)C(F)(F)C(=O)O
inactive: all assays above

O=C(O)C=CC(F)(C(F)(F)F)C(F)(F)F
inactive: all assays above

CCCCC(CC)COC(=O)c1c(Br)c(Br)c(Br)c(Br)c1C(=O)OCC(CC)CCCC (stereo not given)
inactive: all assays above

FC(F)(F)C(F)(C(F)(F)F)C(F)(F)C(F)(F)CC1CO1 (stereo not given)
inactive: all assays above

O=[N+]([O-])c1ccc(Cl)c(Cl)c1
inactive: all assays above

Oc1ccc(I)cc1
inactive: all assays above

CNC(=O)Oc1ccc(N(C)C)c(C)c1
inactive: all assays above

CCOP(=S)(OCC)SCS(=O)(=O)CC
inactive: all assays above

COC(N)=O
inactive: all assays above

N#Cc1cc([N+](=O)[O-])ccc1N
active: [5] 2.51 µM
inactive: all other assays above

CCOP(=S)(Oc1ccc([N+](=O)[O-])cc1)c1ccccc1 (stereo not given)
active: [4] 28.4 µM | [6] 22.1 µM | [8] 62.6 µM
inactive: all other assays above

O=[N+]([O-])c1cc(Cl)ccc1Cl
inactive: all assays above

CC(C)(C)c1ccccc1OP(=O)(Oc1ccccc1)Oc1ccccc1
active: [2] 14.8 µM | [3] 100 µM | [4] 27.1 µM | [6] 116 µM
inactive: all other assays above
